Rce1 inhib: blocks yeast Ras-converting enzyme; calls only; Q03530; yeast membranes, quenched prenylated peptide cleavage fluorescence; AID 2563; 290,000 tested, 0.27% active;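 active = fall in fluorescence gain of 50% or more versus controls, with final raw signal at or below 3038400; inconclusive = same 50% fall but final raw signal above 3038400; inactive = fall in fluorescence gain under 50%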;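 also: plate controls were neutral control wells for no effect and wells lacking membranes for full effect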
GRK2 aptamer HTS: blocks RNA aptamer binding to human GRK2 | P25098 | bead flow cytometry, FAM-aptamer displacement from GRK2 | inhibition of aptamer binding, % at 10 µM | 330,000 tested, 0.59% active | AID 488847;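 active = inhibition of aptamer binding above 40%, roughly 3 SD of noise, on plates passing a quality check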;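 also: median bead fluorescence of bound FAM aptamer so fluorescent compounds give negative values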
Target sequence (P25098 whole entry, looked up): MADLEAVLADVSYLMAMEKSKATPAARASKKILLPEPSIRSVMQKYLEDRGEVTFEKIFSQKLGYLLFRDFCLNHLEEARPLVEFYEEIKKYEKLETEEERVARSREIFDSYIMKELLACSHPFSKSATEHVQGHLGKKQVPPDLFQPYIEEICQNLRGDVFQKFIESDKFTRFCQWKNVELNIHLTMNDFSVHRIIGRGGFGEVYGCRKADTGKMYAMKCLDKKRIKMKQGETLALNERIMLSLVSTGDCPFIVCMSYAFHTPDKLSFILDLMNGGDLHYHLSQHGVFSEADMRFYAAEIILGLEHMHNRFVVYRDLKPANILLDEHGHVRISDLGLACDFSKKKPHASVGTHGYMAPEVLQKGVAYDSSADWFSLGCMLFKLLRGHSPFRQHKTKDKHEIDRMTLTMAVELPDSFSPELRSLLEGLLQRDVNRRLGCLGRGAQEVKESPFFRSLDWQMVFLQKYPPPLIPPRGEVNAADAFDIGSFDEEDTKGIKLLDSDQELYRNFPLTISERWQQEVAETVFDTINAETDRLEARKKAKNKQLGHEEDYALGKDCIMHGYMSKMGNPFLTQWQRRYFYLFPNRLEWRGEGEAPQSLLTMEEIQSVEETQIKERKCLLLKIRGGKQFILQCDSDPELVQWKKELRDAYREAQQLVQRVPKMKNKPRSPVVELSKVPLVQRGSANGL
HDAC3 inh: inhibitors of human histone deacetylase 3. O15379. recombinant HDAC3, fluorogenic peptide/trypsin coupled, fluorescence. inhibition, % at 8.3 µM. 320,000 tested, 0.15% active; in the data active = inhibition above about 26%, passing the limit was not always enough; inconclusive = no clear call, values can overlap the other calls
ALR H2O2 inh: human ALR oxidase inhibition via reduced H2O2; P55789; purified ALR, DTT oxidation, H2O2 HRP-luminol luminescence; inhibition, % (no concentration beside the values); 290,000 tested, 3.8% active; AID 485317;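 active = mean replicate inhibition above about 79%, with every replicate also reaching it, limit read from the data; inconclusive = only one of the two criteria met; inactive = mean below limit and not every replicate reaching it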
Efflux pump inh: antifungal efflux pump inhibition, Nile Red retention; 330,000 tested, 0.44% active; S. cerevisiae Candida pump triplex; inhibition, % at 10 µM;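 active = plate passing quality check with inhibition over a set limit, or well fluorescence over plate mean plus 4 SD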;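 also: Nile Red retained in pooled yeast measured as flow cytometry median fluorescence; 0% = buffer negative control and 100% = Enniatin B positive control; higher means more Nile Red kept so more efflux inhibition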
Rtt109 HAT inh: C. albicans Rtt109 histone acetyltransferase inhibition; inhibition, % at 34.9 µM; 330,000 tested, 0.16% active; purified Rtt109/Vps75, ThioGlo CoA-SH fluorescence, 4 h; Q5AAJ8;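 active = inhibition of at least 50% in every replicate; inconclusive = best replicate reaches 50% inhibition but some replicates fall short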
* marks the source's active call; other numbers are inactive results; i = inactive; ? = inconclusive; · = no result shown; + = active, no number. Rows were chosen to be rich in hits. Some 4.5% of all compounds tested hit in one or more screens of this group.

SMILES	Rce1 inhib	GRK2 aptamer HTS	HDAC3 inh	ALR H2O2 inh	Efflux pump inh	Rtt109 HAT inh
Cc1oc(-c2ccc(Cl)cc2)nc1CSCC(=O)NCCCN1CCOCC1	i	0.0	-5.5	99.1*	-0.2	-3.3
C=CCn1c(SCC(=O)Nc2nc3ccccc3s2)nc(O)c(CC)c1=O	i	1.0	0.8	98.7*	0.0	-2.6
Cc1nnc(SCC(=O)NCc2ccco2)[nH]c1=O	i	5.0	0.0	-1.7	-0.1	8.4
Cc1ccc2cc3cc(C(=O)NCCCN4CCCC4=O)oc3nc2c1	i	0.0	-62.9	78.0*	-0.1	3.6
CC1CC(=O)Nc2ccccc2N1C(=O)Cn1cnc2ccccc2c1=O (stereo not drawn)	·	0.0	6.7	-8.5	0.0	-7.4
Cc1ccc(CN2CCN(/N=C/c3ccc(C(=O)O)cc3)CC2)cc1	i	6.0	0.5	0.9	0.0	-2.2
COc1ccc(CCN(C)C(=O)c2cc(S(=O)(=O)N3CCCCC3)ccc2Cl)cc1OC	i	0.0	-7.7	-3.4	0.0	-3.9
Cc1ccc([N+](=O)[O-])cc1S(=O)(=O)Nc1ccc(O)c(Sc2ncn[nH]2)c1	i	4.0	3.3	94.1*	0.0	12.6
O=C(COC(=O)/C=C/c1cnc2ccccc2n1)NCC(F)(F)F	i	2.0	-2.5	90.7*	0.0	-2.3
Clc1ccccc1CSC1=NCCN1	i	0.0	-4.3	·	-0.1	2.1
O=C(CN1C(=O)NC2(CCCc3ccccc32)C1=O)NCC(F)(F)F (stereo not drawn)	i	0.0	8.7	-0.7	-0.1	2.0
CC1=NN(Cc2ccccc2)C(=O)C1C(c1ccccc1)C(C#N)C#N (stereo not drawn)	i	1.0	3.9	97.9*	-0.2	3.7
Cc1cc2nnc(SCC(=O)NCC(c3ccccc3)N(C)C)n2c2ccccc12 (stereo not drawn)	i	3.0	1.5	-12.6	-0.4	2.6
O=C(N/C(=C\c1ccc(Br)cc1)C(=O)N1CCOCC1)c1ccc([N+](=O)[O-])cc1	i	0.0	14.0	-5.8	-0.2	4.1
CC(C)S(=O)(=O)C/C(N)=N/OC(=O)c1cc(Cl)cc(Cl)c1	i	1.0	-3.6	-1.4	-0.1	-0.5
Cn1c(C2=C(O)CN(Cc3ccccc3)C2=N)nc2ccccc21	i	2.0	-4.7	-4.5	0.1	-0.4
CC(=O)N1c2ccccc2C(C)(c2ccccc2)CC1(C)C (stereo not drawn)	i	3.0	2.6	-8.3	0.1	-2.9
Cc1cc(C)c(NC(=O)CSc2nc(=O)n(CCN3CCOCC3)c3c2CCCC3)c(C)c1	i	1.0	-0.8	11.6	0.0	-3.6
COc1cc(NS(=O)(=O)c2cc(C(=O)NCCc3ccccn3)ccc2OC)cc(OC)c1	·	1.0	-12.3	-2.2	-0.1	-3.2
Oc1ccc(N2CCN(CC(O)c3ccccc3)CC2)cc1 (stereo not drawn)	i	1.0	1.4	98.8*	-0.1	-18.9
CCN(CC)S(=O)(=O)c1ccc(N2CCCC2)c(NC(=O)c2nn(C)c(=O)c3ccccc23)c1	·	0.0	1.3	-27.4	0.0	7.6
Cc1ccc(S(=O)(=O)N(C)C)cc1NC(=O)COC(=O)c1sc2cc(Cl)ccc2c1Cl	i	2.0	8.1	-1.5	-0.1	-5.6
Cc1ccc(O)c(C2=NCCNC(C(F)(F)F)=C2)c1	i	0.0	3.7	91.2*	0.1	-10.2
Cc1cc(=O)[nH]c(N/N=C/c2c(F)c(F)c(F)c(F)c2F)n1	i	0.0	5.7	75.9*	-0.1	3.5
Nc1ccccc1Sc1nc2ccccc2[nH]1	i	1.0	-1.1	12.5	0.0	101.4*
SMILES	Rce1 inhib	GRK2 aptamer HTS	HDAC3 inh	ALR H2O2 inh	Efflux pump inh	Rtt109 HAT inh
CCN(CC)CCCN(C(=O)c1cccs1)c1nc(-c2ccc(OC)cc2)cs1	i	0.0	-1.2	-27.1	-0.1	-2.6
O=C(Nc1ccc(Cl)c(C(=O)N2CCOCC2)c1)c1ccccc1	i	0.0	5.9	-4.8	0.0	-7.0
COCCSc1ccccc1C(=O)N1CCN(c2ccccc2)CC1	i	0.0	2.6	87.2*	-0.1	·
Cc1ccc(S(C)(=O)=NS(=O)(=O)c2cccc3nsnc23)cc1 (stereo not drawn)	i	3.0	-2.0	-5.8	0.2	-6.3
CN(C)c1ccc(/C(=N\O)C(F)(F)F)cc1	i	5.0	4.5	97.5*	0.1	-1.9
CCc1ccc(NC(=O)CSc2nc3ccccc3nc2N2CCCC2)cc1	i	3.0	8.8	87.6*	0.1	1.8
S=c1[nH]nc(Nc2cccc3ccccc23)s1	i	0.0	?	97.4*	-0.2	-6.3
Cc1c(O)cc2c(c1O)C(=O)CC(c1ccc(O)cc1)O2 (stereo not drawn)	i	0.0	2.6	13.2	0.4	-7.0
Cc1cc(O)ccc1N=Cc1c(C(F)(F)F)[nH][nH]c1=O	i	0.0	2.3	99.0*	-0.1	9.0
O=C(c1cccc2ccccc12)n1nnc2ccccc21	i	1.0	10.7	94.2*	0.1	·
N/C(=N\N=C\c1ccc(O)cc1)c1nonc1N	i	5.0	7.3	98.9*	0.2	4.8
COCCCn1c(=S)[nH]c2sc3c(c2c1=O)CCCS3	i	0.0	7.5	99.2*	0.0	-16.3
COc1ccc(NC(=O)c2nc3ccccc3s2)cc1	i	0.0	-5.3	-1.1	0.2	53.6*
COc1ccc2[nH]c(=O)c(CN(Cc3nnnn3Cc3ccccc3)CC3CCCO3)cc2c1 (stereo not drawn)	i	1.0	-7.8	-8.5	-0.1	53.0*
CCCCC(=O)NNC(=O)N1c2ccccc2Sc2ccccc21	i	0.0	6.2	98.8*	-0.1	6.0
CCC(=O)c1ccc(SC(=O)N(C)C)cc1O	i	2.0	-0.2	-8.6	-0.1	-10.1
CCN1CCN(c2cc(C)c3cc(NC(=O)CCC(=O)N4CCN(c5ccccc5OC)CC4)ccc3n2)CC1	i	0.0	-7.8	47.7	0.1	21.0
NC(=O)Nc1ccc(C(=O)OCC(=O)Nc2cccc(S(=O)(=O)NC3=NCCC3)c2)cc1	·	0.0	2.0	12.0	-0.2	-2.1
Cc1noc(NS(=O)(=O)c2ccc(N/C=C/C(=O)c3ccncc3)cc2)c1C	i	1.0	?	10.0	0.0	15.3
COc1ccc(CC(=O)Nc2ccccc2N2CCCCC2)cc1OC	i	1.0	5.2	2.8	0.0	·
CCOC(=O)c1c(NC(=O)C2C3C=CC(C3)C2(C)C(=O)O)sc2c1CCCC2 (stereo not drawn)	i	64.0*	-1.4	91.0*	0.3	7.1
COC(=O)CCCCC1SCC2NC(=O)NC21 (stereo not drawn)	i	2.0	1.8	-3.8	0.6	1.0
O=C(Nc1ccc2oc(-c3ccccc3)nc2c1)c1ccc2c(c1)OCCO2	·	0.0	-0.6	-10.1	0.2	3.5
Cc1cccc2nc(-c3cccnc3)c(NCCC(C)C)n12	i	0.0	-1.8	?	0.2	11.1
O=C(O)c1ccccc1N=Nc1ccc(O)cc1	i	0.0	3.8	99.1*	0.1	9.3
